Data: PubChem BioAssay (EPA / NIEHS)
Records with an inconclusive call do not appear. Activity calls are given as the source filed them. Rule for the calls: active = hit-call score of the fitted dose curve at least 0.9, where 1 is the maximum; inconclusive = response in the unintended direction; inactive = score below 0.9.

What follows are compounds tested against Thyroid hormone receptor alpha (Rattus norvegicus) + Thyroid hormone receptor beta (Rattus norvegicus) (UniProt P18113+P63059) (assay: TOX21_TR_LUC_GH3_Antagonist_Followup: Tox21 GH3 Thyroid Hormone Receptor Antagonism Luciferase Follow-Up Assay (AID 2283942)).
Description: TOX21_TR_LUC_GH3_Agonist_Followup is a secondary assay for the TOX21_TR_LUC_GH3_Agonist assay. TOX21_TR_LUC_GH3_Agonist_Followup is a cell-based, single-readout assay that uses GH3, a rat pituitary gland cell line, with measurements taken at 28 hours after chemical dosing in a 1536-well plate.TOX21_TR_LUC_GH3_Antagonist_Followup is one of one assay component(s) measured or calculated from the TOX21_TR_LUC_GH3_Antagonist_Followup assay. It is designed to make measurements of luciferase induction, a form of inducible reporter, as detected with bioluminescence signals by CellTiter-Glo Luciferase-coupled ATP quantitation technology.Data from the assay component TOX21_TR_LUC_GH3_Antagonist_Followup was analyzed into 1 assay endpoint. This assay endpoint, TOX21_TR_LUC_GH3_Antagonist_Followup, was analyzed in the positive analysis fitting direction relative to DMSO as the negative control and baseline of activity. Using a type of inducible reporter, gain-of-signal activity can be used to understand changes in the reporter gene as they relate to the gene THRA and THRB in the GH3 cell line using a luciferase reporter. Furthermore, this assay endpoint can be referred to as a primary readout, because the performed assay has only produced 1 assay endpoint. This assay endpoint is designated followup because it was a confirmatory screen following the primary qHTS assay.
Cell Media Required: Growth (90% DMEM/F-12, 10% Fetal Bovine Calf Serum, 100U/ml Penicillin, 100 ug/ml Streptomycin), Assay (10ng/mL sodium selenite, 10 ug/mL humanapo-transferrin, 10 uM ethanolamine, 10 ug/mL insulin, 500 ug/mL bovine serum albumin (BSA))Assay Protocol: Cells were seeded at 1,500/well in 5 uL (agonist mode) and 4 uL (antagonist mode) of the assay medium in 1,536-well white/solid plates (Greiner Bio-One North America) using a Multi drop Combi (Thermo Fisher Scientific) dispenser. Chemical samples were serially diluted in DMSO, yielding 15 concentrations for testing. After 5-h incubationat 37C/5% carbon dioxide (CO2) for cell attachment, 23 nL of serially diluted compounds (yielding 92 uM to 5nM final assay concentration) and positive control (T3; agonist format), DMSO only (antagonist format) were transferred to the assay plates using a Pintool station (Wako). To screen compounds that antagonize T3-induced transactivation of TR, an extra 1 uL of T3 was added using a BioRAPTER Flying Reagent Dispenser (FRD; Aurora Discovery on the top of the cell/compound mixtures to achieve a final agonist concentration of 1.0 nM.The assay plates were in cubated at 37C/5% CO2 for 24 h. For the luciferase reporter gene assay, 5 uL/well (agonist format) and 4 uL/well (antagonist format) ONE-Glo reagent (Promega Corporation) was added using an FRD and after 30-min incubation at room temperature, the luminescence intensity was measured using a ViewLux plate reader. Data were expressed as relative fluorescence units (cell viability assay) and relative luminescence units (luciferase reporter assay).

Compound | outcome
CC[C@]1(O)CC[C@H]2[C@@H]3CCC4=CCCC[C@@H]4[C@H]3CC[C@@]21C | inactive
O=C1OC2(c3cc(Br)c(O)cc3Oc3c2cc(Br)c(O)[c]3[Hg])c2ccccc21 (stereo not drawn) | inactive
O=C(N[C@@H]1N=C(c2ccccc2F)c2cccc3c2N(CC3)C1=O)c1cc2ccccc2[nH]1 | inactive
CC(=O)[C@H]1CC[C@H]2[C@@H]3CC[C@@H]4C[C@H](O)CC[C@]4(C)[C@H]3CC[C@]12C | inactive
CCN(CC)CCO[C@H]1CC[C@@]2(C)C(=CC[C@@H]3[C@@H]2CC[C@]2(C)C(=O)CC[C@@H]32)C1 | inactive
CCC(COC(=O)c1cc(OC)c(OC)c(OC)c1)(c1ccccc1)N(C)C (stereo not drawn) | inactive
COc1cc([C@@H]2c3cc4c(cc3[C@@H](O)[C@H]3COC(=O)[C@H]23)OCO4)cc(OC)c1O | inactive
CC[n+]1ccccc1 | inactive
CC[C@H]1C[C@H]2[C@@H]3CCC4=CC(=O)CC[C@@H]4[C@H]3CC[C@]2(C)[C@H]1O | inactive
COC1=CC(=O)O[C@@H](/C=C/c2ccc3c(c2)OCO3)C1 | inactive
C[C@]12CC[C@H]3[C@@H](CCC4=C(Cl)C(=O)CC[C@@]43C)[C@@H]1CC[C@@H]2O | inactive
CN1C(=O)[C@@H](NC(=O)c2cc3ccccc3[nH]2)N=C(c2ccccc2)c2ccccc21 | inactive
C=CC[C@]1(O)CC[C@H]2[C@@H]3CCC4=CC(=O)CCC4=C3C=C[C@@]21C | inactive
